Laboratory results: PubChem BioAssay (EPA / NIEHS)
Results filed as inconclusive are left out. Activity calls are given as the source filed them. How the source made its calls: active means hit-call score of the fitted dose curve at least 0.9, where 1 is the maximum; inconclusive means response in the unintended direction; inactive means score below 0.9.

Test: Tanguay_ZF_120hpf_BRAI_legacy: (Legacy) Oregon State University Tanguay Lab 120 Hour Post-fertilization zebrafish Assay for Brain Malformation (AID 2283641)
How it was run: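 Wild-type 5D larvae, static waterborne exposure to 120 hpf, 28C, 0.64% v/v DMSO. Brightfield scoring of brain defects, binary; dead embryos excluded. Positive ctrl 5uM trimethyltin chloride.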

| SMILES | outcome |
| --- | --- |
| CNC(=O)N(C)c1nnc(C(C)(C)C)s1 | inactive |
| Nc1cnn(-c2ccccc2)c(=O)c1Cl | inactive |
| COP(=O)(OC)O/C(C)=C/C(=O)N(C)C | inactive |
| CCNC(=O)NC(=O)C(C#N)=NOC | inactive |
| CC(C)=CC1C(C(=O)OCc2coc(Cc3ccccc3)c2)C1(C)C (stereo unspecified) | inactive |
| CN/C(=N\[N+](=O)[O-])NCc1cnc(Cl)s1 | inactive |
| CN=C=S | inactive |
| CC(C)Nc1nc(Cl)nc(NC(C)C)n1 | inactive |
| Cc1cnc(C2=NC(C)(C(C)C)C(=O)N2)c(C(=O)O)c1 (stereo unspecified) | inactive |
| CCCC(=NOCC)C1=C(O)CC(CC(C)SCC)CC1=O (stereo unspecified) | inactive |
| CCOP(=S)(OCC)Oc1nc(Cl)n(C(C)C)n1 | inactive |
| CCOc1cc(C(C)(C)C)ccc1C1COC(c2c(F)cccc2F)=N1 (stereo unspecified) | inactive |
| N#CN=C1SCCN1Cc1ccc(Cl)nc1 | inactive |
| COC(=O)c1c(C(F)F)nc(C(F)(F)F)c(C2=NCCS2)c1CC(C)C | inactive |
| O=P(O)(O)CCCl | inactive |
| Clc1cccc(C(Cl)(Cl)Cl)n1 | inactive |

| SMILES | outcome |
| --- | --- |
| COc1cc(Cl)c(OC)cc1Cl | inactive |
| CC(C)C1(C)N=C(c2ncccc2C(=O)O)NC1=O (stereo unspecified) | inactive |
| CC1(C)CON(Cc2ccccc2Cl)C1=O | inactive |
| CCOc1nc(C(Cl)(Cl)Cl)ns1 | inactive |
| COCc1cnc(C2=NC(C)(C(C)C)C(=O)N2)c(C(=O)O)c1 (stereo unspecified) | inactive |
| CCSC(=O)N1CCCCCC1 | inactive |
| CCC(C)n1c(=O)[nH]c(C)c(Br)c1=O (stereo unspecified) | inactive |
| CCNP(=S)(OC)O/C(C)=C/C(=O)OC(C)C (stereo unspecified) | inactive |
| Cc1cc(C)nc(Nc2ccccc2)n1 | inactive |
| COc1cc(OC)nc(NC(=O)NS(=O)(=O)c2ncccc2OCC(F)(F)F)n1 | inactive |
| CCN(CC)c1nc(C)cc(OP(=S)(OC)OC)n1 | inactive |
| CCOc1nc(F)cc2nc(S(=O)(=O)Nc3c(Cl)cccc3Cl)nn12 | inactive |
| CCCCOCN(C(=O)CCl)c1c(CC)cccc1CC | inactive |
| CNC(=O)Oc1cccc2ccccc12 | inactive |
| N#Cc1c(Cl)cccc1Cl | inactive |

Test: Tanguay_ZF_120hpf_SOMI_legacy: (Legacy) Oregon State University Tanguay Lab 120 Hour Post-fertilization zebrafish Assay for Somite Malformation (AID 2283647)
How it was run: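 Read-out: presence or absence of somite malformation in 120 hpf larvae, gain-of-signal relative to DMSO baseline. Embryos lacked chorion (pronase, 4 hpf) and were exposed statically from 6 hpf at 28C; dead larvae not scored.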

| SMILES | outcome | AC50 |
| --- | --- | --- |
| CNC(=O)N(C)c1nnc(C(C)(C)C)s1 | inactive | – |
| Nc1cnn(-c2ccccc2)c(=O)c1Cl | inactive | – |
| COP(=O)(OC)O/C(C)=C/C(=O)N(C)C | inactive | – |
| CCNC(=O)NC(=O)C(C#N)=NOC | – | 41.6 µM (active) |
| CN/C(=N\[N+](=O)[O-])NCc1cnc(Cl)s1 | inactive | – |
| CC(C)Nc1nc(Cl)nc(NC(C)C)n1 | inactive | – |
| Cc1cnc(C2=NC(C)(C(C)C)C(=O)N2)c(C(=O)O)c1 (stereo unspecified) | inactive | – |
| CCCC(=NOCC)C1=C(O)CC(CC(C)SCC)CC1=O (stereo unspecified) | inactive | – |
| CCOP(=S)(OCC)Oc1nc(Cl)n(C(C)C)n1 | inactive | – |
| CCOc1cc(C(C)(C)C)ccc1C1COC(c2c(F)cccc2F)=N1 (stereo unspecified) | inactive | – |
| N#CN=C1SCCN1Cc1ccc(Cl)nc1 | inactive | – |
| COC(=O)c1c(C(F)F)nc(C(F)(F)F)c(C2=NCCS2)c1CC(C)C | inactive | – |
| O=P(O)(O)CCCl | inactive | – |
| Clc1cccc(C(Cl)(Cl)Cl)n1 | inactive | – |
| COc1cc(Cl)c(OC)cc1Cl | inactive | – |
| CC1(C)CON(Cc2ccccc2Cl)C1=O | inactive | – |
| COC(=O)NC(=S)Nc1ccccc1NC(=S)NC(=O)OC | inactive | – |
| CCOc1nc(C(Cl)(Cl)Cl)ns1 | inactive | – |
| COCc1cnc(C2=NC(C)(C(C)C)C(=O)N2)c(C(=O)O)c1 (stereo unspecified) | inactive | – |
| CCSC(=O)N1CCCCCC1 | inactive | – |
| CCC(C)n1c(=O)[nH]c(C)c(Br)c1=O (stereo unspecified) | inactive | – |
| Cc1cc(C)nc(Nc2ccccc2)n1 | inactive | – |
| COc1cc(OC)nc(NC(=O)NS(=O)(=O)c2ncccc2OCC(F)(F)F)n1 | inactive | – |
| CCN(CC)c1nc(C)cc(OP(=S)(OC)OC)n1 | inactive | – |
| CS(=O)(=O)c1cc(C(F)(F)F)ccc1C(=O)c1cnoc1C1CC1 | inactive | – |
| CCOc1nc(F)cc2nc(S(=O)(=O)Nc3c(Cl)cccc3Cl)nn12 | inactive | – |
| CCCCOCN(C(=O)CCl)c1c(CC)cccc1CC | inactive | – |
| CNC(=O)Oc1cccc2ccccc12 | inactive | – |
| N#Cc1c(Cl)cccc1Cl | inactive | – |
| Cc1nc(N(C)C)nc(OC(=O)N(C)C)c1C | inactive | – |
